Results filed as inconclusive are left out. Active and inactive are the calls of the source. Unless noted, calls follow the shape of the dose curve; as a rule, active = well fitted curve in the direction sought with a large enough effect; inconclusive = small, poorly fitted or top-dose-only effect, or another doubt; inactive = no such curve, though single readings can be large; an effect the other way counts as inactive or inconclusive.
Columns and labels:
[1] = Cell Viability - BJ (AID 421; calls by dose curve;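 also: potency is read from the fitted curve at half-maximal effect; cells exposed to compound for 40 hours at 37 °C before readout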); conditions: BJ fibroblast viability, qHTS
Outline: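 Cytotoxicity in human BJ foreskin fibroblasts is scored as loss of cellular ATP after a 40-hour exposure, measured by luciferase luminescence. Controls are DMSO and 100 uM tamoxifen.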

[2] = Cell Viability - Jurkat (AID 426;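 active = dose-dependent loss of cell ATP signal giving a full or clear fitted curve, ranked by lower potency value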; also: potency is read from the fitted curve at half-maximal effect); conditions: qHTS
Outline: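 Jurkat (Clone E6-1) cells, 5000/well in complete medium, exposed to compounds for 40 hr at 37C; intracellular ATP measured by CellTiter-Glo luminescence after 20 min at room temperature. AC50 from Hill fits.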

[3] = Cell Viability - Hek293 (AID 427;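 active = compounds whose dose-response curve shows a full or clear partial loss of cell viability, called from curve shape rather than a numeric limit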;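 also: potency is read from the fitted curve at half-maximal effect; cells exposed to compound for 40 hours at 37 °C before reading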); conditions: qHTS
Outline: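 qHTS, human embryonic kidney (adenovirus-transformed) cells; 40 hr cpd, 37 °C; CellTiter-Glo ATP luminescence. Norm: DMSO = 0, 100 uM tamoxifen = 100% inhibition. Hill-fit AC50.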

[4] = Cell Viability - HepG2 (AID 433; calls by dose curve;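 also: potency is read from the fitted curve at half-maximal effect; potency for ATP loss meaning cytotoxicity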); conditions: qHTS
Outline: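 Read-out is luciferase-based quantitation of cellular ATP as a measure of viable HepG2 cells after 40 h treatment at 37 °C. Signal decrease is scaled between DMSO-only and 100 uM tamoxifen controls, with AC50 fitted by the Hill equation.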

[5] = Cell Viability - MRC5 (AID 434; calls by dose curve;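 also: potency is read from the fitted curve at half-maximal effect; potency reflects cytotoxicity seen as loss of intracellular ATP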); conditions: MRC5 lung fibroblast viability, qHTS
Outline: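 MRC5 normal human lung fibroblasts, 1500 cells/well, exposed to compound for 40 hr at 37 C. Cellular ATP was read by CellTiter-Glo luminescence; data normalized to DMSO and 100 uM tamoxifen, with AC50 from Hill fits.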

[6] = Cell Viability - SK-N-SH (AID 435; calls by dose curve;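 also: potency is read from the fitted curve at half-maximal effect; compound exposure lasted 40 h at 37 °C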); conditions: SK-N-SH neuroblastoma cell viability qHTS
Outline: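 Luminescent ATP signal served as the viability read-out after 40 hours of compound treatment of human neuroblastoma SK-N-SH cells. Concentration-response data, scaled between DMSO and 100 uM tamoxifen, gave AC50 values by standard Hill modeling.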

[7] = Cell Viability - N2a (AID 540); conditions: N2a mouse neuroblastoma cell viability; at 92.2 µM (top of the series);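 also: plate controls were DMSO alone for no effect and tamoxifen control for full effect; nearly all actives have a fitted effect of over 45% in size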
Outline: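 Mouse neuroblastoma N2a cells, 1500/well, exposed to compounds 40 h at 37 °C in complete medium. Viability measured as cellular ATP by CellTiter-Glo luminescence; AC50 from Hill fits of concentration-response.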

[8] = Cell Viability - NIH 3T3 (AID 541); conditions: NIH 3T3 cell viability, qHTS; activity change, negative = cytotoxicity: at 92.2 µM (top of the series);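 also: plate controls were DMSO alone for no effect and tamoxifen positive control for full effect; nearly all actives have a fitted effect of over 25% in size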
Outline: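 Mouse NIH 3T3 fibroblasts, 1000 cells/well, rested 5 hr at 37 °C, then exposed to compound for 40 hr at 37 °C in complete medium. Viability read as intracellular ATP by CellTiter-Glo luminescence; AC50 from Hill-equation fits of concentration-response data.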

[9] = Cell Viability - HUV-EC-C (AID 542); also: % is scaled to controls: 0 for no effect and ±100 for the full control effect; nearly all actives have a fitted effect of over 35% in size
Outline: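 HUV-EC-C human vascular endothelial cells, 1000/well, exposed to compound for 40 hr at 37 °C in complete medium. Intracellular ATP was read by CellTiter-Glo luminescence. AC50 came from Hill-equation fits of concentration-response data.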

[10] = Cell Viability - H-4-II-E (AID 543); also: % is scaled to controls: 0 for no effect and ±100 for the full control effect; nearly all actives have a fitted effect of over 35% in size
Outline: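 Rat hepatoma H-4-II-E cells, 1500 per well, treated 40 h at 37 °C in complete medium. Cellular ATP read by CellTiter-Glo luminescence; AC50 from Hill fits of concentration-response.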

[11] = Cell Viability - SH-SY5Y (AID 544); conditions: SH-SY5Y neuroblastoma cell viability; viability change, negative = cytotoxic: at 92.2 µM (top of the series); also: nearly all actives have a fitted effect of over 55% in size
Outline: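 SH-SY5Y human neuroblastoma cells (1500/well) incubated 5 h, then compound-treated 40 h at 37 °C in complete medium. Viability read as intracellular ATP by CellTiter-Glo luminescence after 20 min; AC50 from Hill-equation fits of qHTS concentration-response.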

[12] = Cell Viability - Renal Proximal Tubule (AID 545); conditions: renal proximal tubule cells viability; at 91.7 µM (top of the series), primary cells of rat origin unless noted; also: nearly all actives have a fitted effect of over 40% in size
Outline: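 Luminescent ATP signal (CellTiter-Glo) served as the viability read-out after 40 hr compound exposure of freshly isolated rat proximal tubule cells at 37 °C. Concentration-dependent ATP loss was fitted with the Hill equation to give AC50.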

[13] = Cell Viability - Mesenchymal (AID 546);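 also: cells exposed to compound for 40 hours before reading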
Outline: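 Human kidney mesenchymal cells from normal renal glomeruli, 1000 cells/well, rested 5 hr at 37 °C, then treated 40 hr at 37 °C in complete medium. Cellular ATP read by CellTiter-Glo luminescence; AC50 from Hill-equation fits.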

[14] = Cellular Toxicity (caspase-3) HepG2 (AID 654);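 also: cells exposed to compound for 16 hours before reading; 0% = DMSO alone and 100% = caspase signal from 100 µM tamoxifen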
Outline: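 HepG2 cells (1500/well) were treated 16 h at 37 °C in complete medium, then caspase 3/7 activity was read by Caspase-Glo luminescence. Data were normalized to DMSO and 100 uM tamoxifen; AC50 came from Hill-equation fits of qHTS concentration-response.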

[15] = Cellular Toxicity (caspase-3) Jurkat (AID 655); conditions: Jurkat caspase-3 activation, luminescence, DMSO = 0%, tamoxifen = 100%; at 92.2 µM (top of the series);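 also: cells exposed to compound for 16 h at 37 °C before reading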
Outline: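 5000 Jurkat cells/well; compound 16 hr, 37 °C; Caspase-Glo 3/7 added, 20 min RT; luminescence read. Norm: DMSO = 0%, tamoxifen 100 uM = 100%. AC50, Hill model.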

[16] = Cellular Toxicity (caspase-3) HUV-EC-C (AID 656)
Outline: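 qHTS; HUV-EC-C, 1000 cells/well; 5 hr settle, 16 hr cmpd, 37°C; Caspase-Glo 3/7, 20 min RT; luminescence. Norm: DMSO = 0%, tamoxifen 100 uM = 100%. Hill-fit AC50.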

[17] = Cellular Toxicity (caspase-3) SHSY5Y (AID 657)
Outline: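 qHTS, SH-SY5Y, 1500 cells/well, 5 h pre-incubation 37 °C; compound 16 h 37 °C; Caspase-Glo 3/7 1 h RT; luminescence. Norm.: DMSO = 0, 10 uM staurosporine = 100%. Hill fit → AC50.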

[18] = Cellular Toxicity (caspase-3) BJ (AID 658);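 also: 0% = DMSO basal and 100% = 10 µM staurosporine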
Outline: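 BJ human foreskin fibroblasts, 1000 cells/well, treated 16 hours at 37 °C in complete medium; caspase 3/7 activity by Caspase-Glo luminescence after 1 hr at room temperature. Normalized to DMSO and 10 uM staurosporine; AC50 from Hill fits.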

[19] = Cellular Toxicity (caspase-3) MRC-5 (AID 659);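 also: 0% = DMSO basal and 100% = 10 µM staurosporine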
Outline: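 MRC-5 human normal lung fibroblasts, 1500 cells/well, treated 16 h at 37 °C in complete medium. Caspase 3/7 measured by Caspase-Glo luminescence after 1 h at room temperature. Normalized to DMSO and 10 uM staurosporine; AC50 from Hill fit.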

[20] = Cellular Toxicity (caspase-3) Mesangial (AID 660)
Outline: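 Human renal glomerular mesangial cells, 1000/well, 5 h at 37 C before 16 h compound treatment. Caspase-Glo 3/7 luminescence after 20 min; normalized to DMSO and 100 uM tamoxifen, AC50 from Hill fit.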

[21] = Cellular Toxicity (caspase-3) SK-N-SH (AID 661);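 also: 0% = DMSO basal and 100% = 10 µM staurosporine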
Outline: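 Human SK-N-SH neuroblastoma cells, 1500/well, were exposed to compounds for 16 hours at 37 °C. Caspase-Glo 3/7 luminescence was normalized to DMSO (basal) and 10 uM staurosporine (100%), and AC50 came from a Hill fit.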

[22] = Cellular Toxicity (caspase-3) H-4-II-E (AID 663);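 also: cells exposed to compound for 16 hr before readout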
Outline: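 Rat hepatoma H-4-II-E cells (1500/well) plated 5 hr, then exposed to compound titrations for 16 hr at 37 °C. Caspase-Glo 3/7 luminescence read after 20 min at RT; data normalized to DMSO and 100 uM tamoxifen, AC50 from Hill fits.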

[23] = Cellular Toxicity (caspase-3) Hek293 (AID 664);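 also: cells exposed to compound for 16 h at 37 °C before readout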
Outline: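 HEK293 cells in complete medium treated 16 h at 37 °C, then Caspase-Glo 3/7 luminescence read after 20 min at room temperature. Normalized to DMSO and 100 uM tamoxifen; AC50 from Hill fit of concentration-response.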

CCCCOC(=O)c1ccccc1C(=O)OCCCC
inactive: Potency [1] > 92 µM | Potency [2] > 92 µM | Potency [3] > 92 µM | Potency [4] > 92 µM | Potency [5] > 92 µM | Potency [6] > 92 µM | activity change, negative = cytotoxicity [7] -7.34% | activity change, negative = cytotoxicity [8] -3.85% | Potency [9] | Potency [10] | Potency [11] | activity change, negative = cytotoxicity [12] 1.09% [at 91.7 µM] | outcome [13] | outcome [14] | caspase-3 activation [15] -1.56% | outcome [16] | outcome [17] | outcome [18] | outcome [19] | outcome [20] | outcome [21] | outcome [22] | outcome [23]

Source: PubChem BioAssay (NCATS)
